# From PubChem BioAssay (NCATS)
# Inconclusive results are not listed. Values without a mark were called inactive. Active and inactive are the calls of the source. Calls come from the whole dose curve; as a rule, active = well fitted cell-killing curve with a large enough effect; inconclusive = small, poorly fitted or top-dose-only effect, or effect the other way; inactive = flat fitted curve, though single readings scatter.
# Test system: JEG-3
# Assay: Primary qHTS to identify gynecologic anti-cancer compounds using libraries of approved drugs and bioactive compounds (AID 1345084); note: nearly all actives have a fitted effect of over 55% in size
# Settings: Gynecologic cancer cell panel viability, ATPlite luminescence, 48 h; series mostly up to 57.5 µM; activity change, negative = cytotoxicity: at the top concentration
# How it was run: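 In this quantitative HTS, cell killing is estimated from loss of ATP-dependent luciferase light. Cells see five compound concentrations over a 48 h exposure.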
# % is set by controls: 0 for no effect and ±100 for the full control effect; potency is the fitted concentration of half-maximal effect.
Compound,"activity change, negative = cytotoxicity",Potency
Cc1ccnn1-c1ccc(C(=O)N2CCN(S(=O)(=O)c3ccc(Cl)c(C(F)(F)F)c3)CC2)cc1,-0.917%,–
Fc1ccc(N2CCCCC2)c(NC(=S)c2ccncc2)c1,17.5%,–
O=C(Cc1c(F)cccc1F)Nc1cc(OCc2ccc(Cl)cc2)ccn1,19.1%,–
CCN(c1cc(-c2ccc(CN3CCOCC3)cc2)cc(C(=O)NCc2c(C)cc(C)[nH]c2=O)c1C)C1CCOCC1,8.49%,–
C/C=C(/C)C(=O)O[C@@H]1C[C@@H](OC(=O)CC(C)C)C2(C)C3C(=O)C=C(C)C2C3C1(C)C (stereo not given in full),-19.5% [at 25.3 µM],–
CCOc1cc(C(C)(C)C)ccc1C1=NC(C)(c2ccc(Cl)cc2)C(C)(c2ccc(Cl)cc2)N1C(=O)N1CCN(CCCS(C)(=O)=O)CC1 (stereo not given),-17.2%,–
COc1ccc(S(=O)(=O)N2CCC[C@H]2C(=O)Nc2cc(C)cc(C)c2)cc1,0.511%,–
CN(C)C(=O)Nc1cc(-c2ccccc2)ccc1N(C)C,-3.56%,–
COc1ccc(NC(=O)c2ccc(C(=N)N(C)C)cc2)c(C(=O)Nc2ccc(Cl)cn2)c1,6.8%,–
Nc1nccc(-c2c(-c3ccc(F)cc3)ncn2C2CCCCC2)n1,-17.4%,–
COc1cc(O)c2c(c1)/C=C/C[C@H](O)[C@H](O)C(=O)/C=C\C[C@H](C)OC2=O,-9.68%,–
CC(C)c1cc(-c2ccc(F)c3ccccc23)nc(N)n1,-1.74%,–
CNc1cccc(CCOc2ccc3c(c2)CN(CC(F)(F)F)C(=O)[C@H](CC(=O)O)C3)n1,-13.7%,–
OC[C@H]1O[C@@H](OC/C=C/c2ccc(O)cc2)[C@H](O)[C@@H](O)[C@@H]1O,-3.41% [at 38.5 µM],–
Cn1ccc(NC(=O)c2cc(Oc3ccc(C(=O)N4CCC4)c(F)c3)c3c(c2)OC(C)(C)C3)n1,2.5%,–
COc1ccc2nc3n[nH]c(C)c3c(NCCOCCO)c2c1,18%,–
CC(=O)Nc1cccc(Nc2ncnc(N3CCC(OCc4ccc(OC(F)(F)F)cc4)CC3)n2)c1C,-20.6%,–
C=C(C(=O)OC[C@H]1O[C@@H](OC(=O)/C=C/c2ccccc2)[C@H](O)[C@@H](O)[C@@H]1O)C(O)CO (stereo not given in full),2.56% [at 25.3 µM],–

Compound,"activity change, negative = cytotoxicity",Potency
COc1ccccc1C(=O)Nc1cc2c(cc1N1CCCC1)n(C)c(=O)n2C,7.79%,–
Clc1cccc(COc2cncc(N3CCNCC3)n2)c1,-17.5%,–
CCOc1cn(-c2ccc(F)cc2C)nc1C(=O)Nc1ccc(Oc2ccnc3cc(OC)c(OC)cc23)c(F)c1,-6.04%,–
O=C(Nc1ccccc1Br)NC1CCN(c2ccc(C(F)(F)F)cn2)C1 (stereo not given),5.57%,–
Cc1noc(C)c1-c1cc(O)cc(C(O)c2ccccc2)c1 (stereo not given),1.54%,–
Cc1c(OCc2cccc(-c3ccc(C(=O)O)cc3)c2)cc2c(c1C)C(=O)C(C1CCCC1)C2 (stereo not given),6.76%,–
Cn1cc(-c2ccc(S(=O)(=O)n3ccc(/C=C/C(=O)Nc4ccccc4N)c3)cc2)cn1,–,10 µM (active)
CC1(NC(=O)c2ccc(C#Cc3cccc(F)c3)cn2)COC1,1.84%,–
O=C(NCCN1CCC(n2c(=O)[nH]c3ccccc32)CC1)c1cc2cc(F)ccc2[nH]1,-0.233%,–
Cc1c(C(=O)Nc2ccc(N3CCC(N4CCOCC4)CC3)c(C#N)c2)cnn1-c1ccc(Cl)cc1,–,0.794 µM (active)
CCN1CCC[C@@H]1CNC(=O)c1ccc2c(c1)NC(=O)c1cccc(C)c1S2,4.01%,–
O=C(CNC(=O)c1cccc(C(F)(F)F)c1)N[C@@H]1CCN(Cc2ccc(Cl)cc2)C1,3.67%,–
CC(=O)NC(C)c1cnc(-c2cnc(Oc3ccc(OC(C)C)cc3)s2)s1 (stereo not given),6.06%,–
O=C(NNc1nc2cc(F)ccc2n2cccc12)c1cnccn1,-1.16%,–
C[C@@H](Nc1ncnc2[nH]c(-c3ccc(O)cc3)cc12)c1ccccc1,7.3%,–
CC1=CC2/C=C(\C)CCC3OC(C)(C)OC3CCC(=O)C23C(=O)NC(CC(C)C)C3C1C (stereo not given),-6.34% [at 25.3 µM],–
CC1(CO)CC2C(O)C3=C(CC(C)(O)C2C1)C(=O)OC3 (stereo not given),3.92%,–
